The panel holds about 79,000 compounds, 15% with a hit somewhere; the sample as a whole holds those more often. A number with no mark means an inactive call. Calls of active or inactive are those of the source. No stated cut-off is given here; in the data, active means growth inhibition above about 70%; inactive means the rest.
Experiments:
[1] = NCI Yeast Anticancer Drug Screen. Data for the rad50 strain (AID 155);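 further: 0% = growth of vehicle-only cultures of the same strain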; details: S. cerevisiae rad50 strain growth inhibition, stronger effect = higher value
In short: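 DNA repair mutant yeast, compound exposure, growth read-out; inhibition is taken relative to vehicle.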

[2] = NCI Yeast Anticancer Drug Screen. Data for the mec2-1 strain (AID 157); details: S. cerevisiae mec2-1 strain, stronger effect = higher value
In short: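 Growth inhibition is read against vehicle-treated controls after compound exposure of the mec2-1 yeast strain, which is defective in DNA damage repair or cell cycle control.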

[3] = NCI Yeast Anticancer Drug Screen. Data for the sgs1 mgt1 strain (AID 161);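 further: 0% = growth of cultures given vehicle only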; details: S. cerevisiae sgs1 mgt1 strain, stronger effect = higher value
In short: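 Compounds are added to genetically altered yeast, and growth is compared with cultures given vehicle alone to give percent inhibition.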

[4] = NCI Yeast Anticancer Drug Screen. Data for the cln2 rad14 strain (AID 165);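 further: 0% = growth equal to vehicle treated cultures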; details: S. cerevisiae cln2 rad14 strain, stronger effect = higher value
In short: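 Growth inhibition, relative to vehicle-treated controls, is the read-out. The test organism is a yeast strain with defined genetic alterations, cln2 rad14.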

[5] = NCI Yeast Anticancer Drug Screen. Data for the bub3 strain (AID 167); details: S. cerevisiae bub3 mutant strain, stronger effect = higher value
In short: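 In this screen, a yeast mutant lacking normal mitotic checkpoint function is challenged with compound. Relative growth versus vehicle gives the inhibition value.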

[6] = NCI Yeast Anticancer Drug Screen. Data for the mlh1 rad18 strain (AID 175); details: S. cerevisiae mlh1 rad18 strain growth inhibition, stronger effect = higher value
In short: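 Cells of a genetically altered yeast strain, deficient in DNA damage repair, were treated with compound. Their growth was then compared with that of vehicle-treated cultures to give inhibition.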

[7] = at 5.0 µM (retest, dose inferred, filed as 0.5)
[8] = at 50.0 µM (retest, dose inferred, filed as 5.0)

Structure (SMILES) | growth inhibition [1, 7] | growth inhibition [1, 8] | growth inhibition ([1]; at 50.0 µM) | growth inhibition [2, 7] | growth inhibition [2, 8] | growth inhibition ([2]; at 50.0 µM) | growth inhibition [3, 7] | growth inhibition [3, 8] | growth inhibition ([3]; at 50.0 µM) | growth inhibition [4, 7] | growth inhibition [4, 8] | growth inhibition ([4]; at 50.0 µM) | growth inhibition [5, 7] | growth inhibition [5, 8] | growth inhibition ([5]; at 50.0 µM) | growth inhibition [6, 7] | growth inhibition [6, 8] | growth inhibition ([6]; at 50.0 µM)
Cc1cc(C)c(N2C(=O)C=CC2=O)c(C)c1 | 98% (active) | 98% (active) | 99.7% (active) | 99% (active) | 99% (active) | 99.7% (active) | 99% (active) | 98% (active) | 99.3% (active) | 99% (active) | 98% (active) | 99.2% (active) | 99% (active) | 98% (active) | 99.5% (active) | 98% (active) | 98% (active) | 99.3% (active)
O=C(C1=Cc2ccccc2OC1)N1CCN(c2cccc(Cl)c2)CC1 | -1% | 96% (active) | 49.3% | -6% | 98% (active) | 35.9% | 1% | 97% (active) | 72.2% (active) | -6% | 97% (active) | 57.8% | 10% | 97% (active) | 89.5% (active) | -12% | 97% (active) | 71.2% (active)
CCOC(=O)Nc1cc2c(cc1Br)-c1ccccc1C2O (configuration not stated) | -1% | -3% | 10% | -3% | 12% | -5.6% | -7% | 1% | 10.4% | -2% | 27% | -2.85% | 68% | 95% (active) | 69.4% | -2% | 7% | 18.7%
CCOC(=O)CCCCCN | 6% | 8% | -4.55% | 1% | 2% | -7.75% | 1% | 7% | 34.1% | 9% | -2% | -39.5% | 2% | -4% | 1.75% | 5% | 6% | -30.3%
CCc1ccc(CC(=O)O)c2ccc3c(C)ccc(C)c3c12 | 15% | 96% (active) | 98.9% (active) | 14% | 98% (active) | 95.8% (active) | 14% | 97% (active) | 98.6% (active) | 19% | 93% (active) | 95.8% (active) | 11% | 51% | 63.5% | 8% | 96% (active) | 94.4% (active)
Oc1cc(O)cc(O)c1 | 10% | 76% (active) | 15.7% | -2% | 18% | -4.05% | 0% | 19% | 12.3% | 5% | 17% | 7.85% | -4% | 6% | 69% | -5% | 16% | 23.3%
C[N+]1(C)CCN(CCCN2c3ccccc3Sc3ccccc32)CC1 | 0% | 54% | 42.1% | 8% | 22% | 14.3% | -222% | 66% | 66.9% | 4% | 15% | 25.7% | 5% | 26% | 10.9% | -5% | 76% (active) | 56.9%
CN(Cc1ccccc1)C(c1ccccc1)C(O)C(O)(c1ccccc1)c1ccccc1 (configuration not stated) | -10% | 40% | 85.2% (active) | 10% | 78% (active) | 58.2% | -3% | 70% (active) | 87.3% (active) | -26% | 16% | 19.7% | -9% | 58% | 30.4% | 18% | 81% (active) | 72.5% (active)
Cc1ccc(Nc2nc3c(s2)C(=O)c2ccccc2C3=O)c(C)c1 | 28% | 99% (active) | 98.7% (active) | 33% | 99% (active) | 99.5% (active) | 18% | 99% (active) | 99.2% (active) | 7% | 98% (active) | 98.9% (active) | 50% | 99% (active) | 99.5% (active) | 30% | 98% (active) | 97.8% (active)
COC(=O)c1ccccc1C(=O)c1cc(OC)c2c(c1OC)CCCC2 | -2% | 59% | 90.8% (active) | 0% | 64% | 94.5% (active) | 5% | 63% | 75.5% (active) | -69% | 23% | 47.6% | 3% | -45% | 77% (active) | 3% | 24% | 82.9% (active)
Cc1ccccc1CN(C)CCO | 0% | -8% | 65.7% | -1% | 2% | 17.3% | 2% | 13% | 14.1% | -8% | -1% | 56.8% | -5% | -5% | 13.6% | -5% | -6% | 13.8%
COC(=O)C1(c2ccc(N(C)C)cc2OC)CCCN(C(=O)Oc2ccccc2[N+](=O)[O-])CCc2c1[nH]c1ccccc21 (configuration not stated) | 69% | 71% (active) | 74.9% (active) | 83% (active) | 80% (active) | 66.8% | 52% | 55% | 72.8% (active) | 39% | 52% | 50.5% | 53% | 85% (active) | 42% | 83% (active) | 88% (active) | 75.2% (active)
CCn1c2ccccc2c2ccc(N=Nc3ccc(N(C)C)cc3)cc21 | 34% | 92% (active) | 77% (active) | 19% | 94% (active) | 78.5% (active) | 6% | 92% (active) | 79.5% (active) | 15% | 84% (active) | 85.7% (active) | 10% | 92% (active) | 82.3% (active) | 18% | 93% (active) | 83.4% (active)
CCN1CCC(O)(/C=C/c2ccc(Cl)c(Cl)c2)C(C(=O)/C=C/c2ccc(Cl)c(Cl)c2)C1 (configuration not stated) | 99% (active) | 99% (active) | 99% (active) | 99% (active) | 100% (active) | 99.4% (active) | 99% (active) | 100% (active) | 99.5% (active) | 99% (active) | 99% (active) | 97.8% (active) | 99% (active) | 99% (active) | 99% (active) | 99% (active) | 97% (active) | 98.9% (active)
Cc1ccc(C(=O)N2CCN(C(=O)c3ccc(C)cc3)c3ccccc32)cc1 | -14% | 6% | 42.5% | -13% | -19% | 33.7% | -10% | 30% | 40.8% | -7% | 14% | 36.6% | -3% | 43% | 75.8% (active) | -26% | 14% | 18.9%
O=C(O)C(O)Cc1ccc(O)cc1 (configuration not stated) | -150% | -144% | -3.2% | -46% | -51% | 1.1% | -61% | -61% | 3.7% | -62% | -69% | 39.2% | -70% | -86% | -13.3% | -140% | -122% | -6.4%
O=C(O)C1(Cc2ccc3c(c2)CCC3)Cc2ccccc2C1=O (configuration not stated) | 9% | 9% | 89.9% (active) | -6% | -6% | 92.4% (active) | 3% | 3% | 87.5% (active) | 3% | 3% | 88.2% (active) | -7% | -7% | 90.2% (active) | 1% | 1% | 87% (active)
Nc1ccccc1N=Cc1ccccc1O | -12% | 54% | 66.2% | -4% | 76% (active) | 41.2% | -8% | 91% (active) | 0.4% | -18% | 55% | 22.8% | -12% | 63% | 5.85% | 3% | 80% (active) | 69.3%
CCCCCCCCCCNCCSSCCNC(C)=O | 89% (active) | 98% (active) | 99.2% (active) | 87% (active) | 99% (active) | 99.4% (active) | 97% (active) | 99% (active) | 99.3% (active) | 79% (active) | 92% (active) | 98.4% (active) | 90% (active) | 98% (active) | 99.5% (active) | 90% (active) | 99% (active) | 99.3% (active)

— PubChem BioAssay (NCI)
